Sampled rows, rich in hits. Any-hit rate of the full collection: about 9.3%.
ELG1 genotox: genotoxicity induction in ELG1-luciferase HEK293T cells. HEK293T ELG1-luciferase reporter, luminescence, 16 h. 330,000 tested, 1.3% active. AID 504466. Potency, µM (highest dose often 46 µM), for the others: top-dose activity change, positive = activation, most hits filed as activators; also: % of control where 0% means no effect; nearly all actives have a fitted effect of over 60% in size
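Quantitative HTS format in 1536-well plates. HEK293T ELG1-luciferase reporter cells receive test compound and are incubated 16 hr at 37 °C, 5% CO2; ONE-Glo added, 30 min room temperature, then luminescence read.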
NPC1 promoter act: activates the NPC1 promoter | Huh7 NPC1 promoter luciferase reporter, 24 h | Potency, µM (highest dose often 9.22 µM), without a hit: at the top dose activation, hits mostly activators | 320,000 tested, 2.4% active; also: % of control where 0% means no effect; nearly all actives have a fitted effect of over 60% in size
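Huh7 cells stably carrying NPC1 promoter–luciferase, plated in Opti-MEM with 10% FBS for 2 h, were exposed to compound in DMSO for 24 h at 37 °C; luciferase reagent was added for 10 min and luminescence read.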
SMN2 splice up: SMN2 splice variant enhancement; AID 1458; 210,000 tested, 2.8% active; HEK293 SMN2-luciferase splicing reporter, luminescence, 30-36 h; Potency, µM (titrated, usually from 46.1 µM), for inactives: top-dose activity change, positive = activation, actives largely listed as activators; also: % of control where 0% means no effect; nearly all actives have a fitted effect of over 55% in size
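qHTS luciferase splicing reporter: luminescence rises when SMN2 exon 7 is included in transfected HEK293 cells. Compound exposure lasted 30-36 h at 37C, with 4.5 mM final sodium butyrate as control, followed by a ONE-Glo read.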
Rab9 promoter act: Rab9 promoter activation; Potency, µM (doses to about 9.22 µM), inactives show at the top dose activation, negative = inhibition, usual class: activators; 320,000 tested, 2.8% active; AID 485297; Huh7 Rab9 promoter-luciferase reporter, luminescence, 24 h; also: % of control where 0% means no effect; nearly all actives have a fitted effect of over 60% in size
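Cells were plated at 1500 per well in reduced-serum medium with 10% FBS and left 2 h. Compound in DMSO was then added for 24 h at 37 °C. Reporter signal was read by luminescence after 10 min with luciferase detection reagent.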
FLuc counter: counter-screen for miR-21 project: firefly luciferase inhibitors or activators; 360,000 tested, 6.9% active; Potency, µM (titrated, usually from 57.5 µM), without a hit: top-dose activity change, negative = inhibition, most hits filed as inhibitors; purified FLuc, Km substrates, luminescence inhibition;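 also: plate controls were vehicle for no effect and reference inhibitor for full effect; nearly all actives have a fitted effect of over 55% in size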
Target sequence (P08659 whole entry, looked up): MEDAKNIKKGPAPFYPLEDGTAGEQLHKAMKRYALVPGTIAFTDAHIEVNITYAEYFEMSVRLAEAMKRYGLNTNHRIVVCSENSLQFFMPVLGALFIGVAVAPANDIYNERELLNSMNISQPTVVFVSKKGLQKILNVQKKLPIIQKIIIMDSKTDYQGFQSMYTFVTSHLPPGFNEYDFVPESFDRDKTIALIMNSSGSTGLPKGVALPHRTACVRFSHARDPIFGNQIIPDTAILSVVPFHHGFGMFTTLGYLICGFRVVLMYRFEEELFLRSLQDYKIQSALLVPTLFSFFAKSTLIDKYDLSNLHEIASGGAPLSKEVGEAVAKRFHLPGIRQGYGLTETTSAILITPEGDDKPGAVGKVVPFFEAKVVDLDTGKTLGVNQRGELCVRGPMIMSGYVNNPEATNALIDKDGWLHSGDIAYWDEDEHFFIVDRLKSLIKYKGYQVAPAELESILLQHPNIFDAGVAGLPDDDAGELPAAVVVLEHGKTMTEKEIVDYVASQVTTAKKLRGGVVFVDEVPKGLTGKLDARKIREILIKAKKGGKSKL
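Biochemical qHTS of compounds, final roughly 60 µM downward over six points, against 10 nM purified firefly luciferase using Km concentrations of substrates (10 uM D-luciferin, 10 uM ATP) in Tris acetate pH 7.5 buffer; luminescence output.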
ELG1 repair inh: ELG1-dependent DNA repair inhibition | HEK293T ELG1-luciferase reporter, luminescence, 16 h; DNA damage induced by 5-fluorouridine | Potency, µM (titrated, usually from 46.1 µM), without a hit: at the top dose activity change, negative = inhibition, usual class: inhibitors | 330,000 tested, 2.3% active | AID 504467; also: % is scaled to controls: 0 for no effect and ±100 for the full control effect; nearly all actives have a fitted effect of over 55% in size
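5-Fluorouridine DNA damage + compound/DMSO, 2,000 cells/well, 16 h, 37 °C/5% CO2. ONE-Glo, 30 min RT, luminescence. Readout = decrease in reporter signal.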
Numbers without * were called inactive; ? = inconclusive; . = no result given. Calls follow the shape of the dose curve; as a rule, active = well fitted curve in the direction sought with a large enough effect; inconclusive = small, poorly fitted or top-dose-only effect, or another doubt; inactive = no such curve, though single readings can be large; an effect the other way counts as inactive or inconclusive. Potency is read from the fitted curve at half-maximal effect.

SMILES | ELG1 genotox | NPC1 promoter act | SMN2 splice up | Rab9 promoter act | FLuc counter | ELG1 repair inh
CC(C)(C)C(=O)Nc1sc(-c2ccccc2)cc1C(=O)O | 15% | 4.5µM* | . | 3.2µM* | 11µM* | ?
O=C(CN1CCN(c2ccccn2)CC1)Nc1ccc(OC(F)(F)F)cc1 | -5% | -1% | . | -4% | -1% | -12%
CCOC(=O)C1(Cc2cccc(OC)c2)CCCN(C(=O)c2cc(CC(C)C)[nH]n2)C1 (configuration not stated) | ? | ? | . | 3.5µM* | 21µM* | ?
O=C(N/N=C/c1cccs1)c1cc(-c2ccc3ccccc3c2)n[nH]1 | 0% | 7% | -1% | -9% | -16% | -21%
CC1=NN(c2ccccc2)C(=O)/C1=C\C=C\c1ccccc1 | -15% | -4% | . | -1% | 17µM* | 18µM*
CCOC(=O)Cc1csc(NC(=O)Nc2ccc(OC(F)(F)F)cc2)n1 | -7% | -1% | . | -13% | 2.4µM* | 2.1µM*
CCOc1ccc(NC(=S)Nc2cc(-c3ccccc3)[nH]n2)cc1 | -4% | 0% | -7% | 3% | 21µM* | ?
Cc1ccc(SCCNC(=O)CN(c2ccccc2)S(=O)(=O)N(C)C)cc1 | . | . | -12% | . | -2% | .
O=C(CC(c1cccs1)S(=O)(=O)c1ccccc1)c1ccc(F)cc1 (configuration not stated) | 7% | 2% | -12% | -4% | 3.4µM* | ?
O=C(Nc1ccc2oc(-c3ccccc3)nc2c1)c1ccccc1F | 19% | ? | 13µM* | 2.5µM* | ? | ?
CCN(CC(=O)Nc1cc(Cl)ccc1C)C(=O)C1CC1 | 2% | 0% | . | -1% | -1% | 9%
Cc1onc(-c2ccccc2Cl)c1C(=O)Nc1nc2ccc(S(C)(=O)=O)cc2s1 | -2% | -1% | 1% | 0% | 12µM* | ?
CS(=O)(=O)C1=NN2C(=N)/C(=C\c3ccc(OC(=O)c4ccco4)cc3)C(=O)N=C2S1 | 1% | 1% | . | -1% | ? | 0%
CSCCC(NC(=O)c1ccc(Cl)cc1)C(=O)OCC(=O)N1CCCC1=O (configuration not stated) | -1% | -4% | . | -4% | ? | 5%
Cc1ccnc(Nc2nc(-c3ccc(O)cc3)cs2)c1 | ? | 2.5µM* | . | 3.2µM* | 8.5µM* | ?
COc1ccc(CCNC(=O)c2ccc(SC)cc2OC)cc1 | -6% | -9% | -6% | -1% | -11% | ?
O=C(NNC(=O)c1ccccn1)c1cccc([N+](=O)[O-])c1 | -4% | -1% | -12% | 1% | -10% | 12µM*
CCOc1ccc(S(=O)(=O)N(CC(=O)Nc2ccc(OC)cc2OC)c2ccccc2)cc1 | . | . | 7% | . | 3% | .
Cc1ccc2nc(-c3cccc(N)c3)oc2c1 | 1.6µM* | 0.89µM* | ? | 3.5µM* | 0.21µM* | ?
CCc1noc(C)c1C(=O)OC(C)C(=O)Nc1ccc2c(c1)OCO2 (configuration not stated) | 1% | -1% | . | 2% | 3% | 6%
COc1cc(C(=O)N/N=C/c2cccc(Oc3ccccc3)c2)ccc1O | 5% | -4% | . | 4% | 17µM* | -1%
Cc1ccc(C)c(NC(=O)CN(C)C(=O)c2ccc(S(=O)(=O)N3CCCCCC3)cc2)c1 | 2% | -1% | . | 3% | 3% | -7%
COc1ccc(-c2csc(Nc3cc(C)ccn3)n2)cc1C | 2% | 21% | . | ? | 8.5µM* | ?
CC(C)c1ccc(C(=O)Nc2cccnc2)cc1 | 5.2µM* | 1.6µM* | . | ? | 3.4µM* | ?
CCC(=O)c1ccc(N2CCCC2)c(F)c1 | 12% | 9% | 12% | 29% | 17µM* | ?
CCc1cccc(NC(=O)CCS(=O)(=O)c2ccc(C)cc2)c1 | . | . | . | . | -8% | .
NS(=O)(=O)c1ccc(NC(=O)COC(=O)CCc2ccccc2)cc1 | -2% | -6% | . | -7% | 0% | -7%
